Assay results from publication PMC4336329 (PLoS ONE, 2015).
Hit rate of the full screen: of about 310,000 compounds, about 14,000 (4.5%) showed an effect of 50% or more. Effects have a minus sign here. What follows is part of a selection rich in strong results, with near analogues and random picks from the rest.

The compounds below were run against human ether-à-go-go-related gene (hERG) potassium channel (human, UniProt Q12809) (assay: primary screen, population patch clamp on CHO cells stably expressing hERG; higher = less effect of the substance).
Chain of human ether-à-go-go-related gene (hERG) potassium channel (Q12809 whole entry, looked up): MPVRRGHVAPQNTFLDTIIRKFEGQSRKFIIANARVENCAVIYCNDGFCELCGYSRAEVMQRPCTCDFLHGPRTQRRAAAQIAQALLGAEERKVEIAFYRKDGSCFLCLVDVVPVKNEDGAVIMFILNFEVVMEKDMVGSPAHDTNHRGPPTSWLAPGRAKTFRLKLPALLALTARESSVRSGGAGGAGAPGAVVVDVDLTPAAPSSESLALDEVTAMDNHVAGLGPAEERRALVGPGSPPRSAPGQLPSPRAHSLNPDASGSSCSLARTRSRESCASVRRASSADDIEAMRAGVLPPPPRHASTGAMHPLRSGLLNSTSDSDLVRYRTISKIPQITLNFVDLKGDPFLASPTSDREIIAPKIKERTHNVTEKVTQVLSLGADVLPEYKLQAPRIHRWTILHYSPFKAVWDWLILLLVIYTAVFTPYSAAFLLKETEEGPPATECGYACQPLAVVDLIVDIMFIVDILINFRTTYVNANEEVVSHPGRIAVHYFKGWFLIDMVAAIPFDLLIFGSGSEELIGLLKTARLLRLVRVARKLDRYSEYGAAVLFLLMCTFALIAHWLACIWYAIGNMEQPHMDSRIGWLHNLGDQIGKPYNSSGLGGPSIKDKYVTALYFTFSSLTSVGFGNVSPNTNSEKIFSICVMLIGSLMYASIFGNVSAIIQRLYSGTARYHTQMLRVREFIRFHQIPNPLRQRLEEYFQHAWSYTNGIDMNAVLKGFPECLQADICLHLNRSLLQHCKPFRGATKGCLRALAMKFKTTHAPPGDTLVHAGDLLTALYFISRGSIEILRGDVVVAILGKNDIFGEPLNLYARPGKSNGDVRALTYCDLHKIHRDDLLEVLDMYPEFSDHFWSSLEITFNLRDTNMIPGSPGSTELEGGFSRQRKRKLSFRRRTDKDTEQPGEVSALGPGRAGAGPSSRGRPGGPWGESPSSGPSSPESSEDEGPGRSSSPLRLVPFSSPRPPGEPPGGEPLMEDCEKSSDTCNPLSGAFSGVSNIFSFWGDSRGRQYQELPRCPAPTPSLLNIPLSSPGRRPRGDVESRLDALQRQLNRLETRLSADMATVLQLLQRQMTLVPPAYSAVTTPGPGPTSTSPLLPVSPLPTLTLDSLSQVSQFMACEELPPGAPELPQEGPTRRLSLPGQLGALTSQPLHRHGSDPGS
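Also: peak tail current of the secondary pulse compared with the same well before compound.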

Going from `CC(C)(C)c1nnc(NC(=O)NS(=O)(=O)c2ccccc2)s1` to `COc1ccc(C(=O)O)cc1S(=O)(=O)N(C)C`, the “hERG current change (%, negative = inhibition) at 10uM” value falls from 19.7% to 16.6%.

First: O=C(Nc1nccs1)c1ccc(S(=O)(=O)N2CCCCC2)cc1
Second: Cc1ccc([N+](=O)[O-])cc1S(=O)(=O)N1CCCC1
The “hERG current change (%, negative = inhibition) at 10uM” value of the first is lower: 3.29% for the first, 7.21% for the second.

First: O=C(Nc1cc(Cl)ccc1Oc1ccccc1)c1ccccc1F
Second: O=C(COc1ccccc1)Nc1ccccc1N1CCCCC1
The “hERG current change (%, negative = inhibition) at 10uM” value of the first is lower: -4.45% for the first, 2.27% for the second.

First: CCCC(C)C(=O)Nc1ccccc1C(=O)OCC (centres unmarked)
Second: CCOC(NC(=O)c1ccccc1)C(NC(=O)c1ccccc1)OCC (centres unmarked)
The “hERG current change (%, negative = inhibition) at 10uM” value of the first is lower: -4.39% for the first, -0.069% for the second.

Compared with `O=S(=O)(Nc1ccccc1Cl)c1cc(NC(=S)NCCN2CCOCC2)ccc1Cl`, `CCn1cc(C(=O)NCCN(CC(C)C)CC(C)C)c(=O)c2cc(S(=O)(=O)N3CCOCC3)ccc21` is lower in “hERG current change (%, negative = inhibition) at 10uM” value: 14% for the first, -14.1% for the second.

Compared with `CCN1CCN(S(=O)(=O)c2ccc(C)c([N+](=O)[O-])c2)CC1`, `CCN1CCN(c2ccc(N3CCN(S(=O)(=O)c4ccc(C)c([N+](=O)[O-])c4)CC3)nn2)CC1` is lower in “hERG current change (%, negative = inhibition) at 10uM” value: -0.352% for the first, -56.6% for the second.

First: CCN1CCN(c2ccc(N3CCN(S(=O)(=O)c4cc([N+](=O)[O-])ccc4C)CC3)nn2)CC1
Second: Cc1ccc(S(=O)(=O)N2CCN(c3ccc(N4CCOCC4)nn3)CC2)cc1[N+](=O)[O-]
The “hERG current change (%, negative = inhibition) at 10uM” value of the first is lower: -54.4% for the first, -4.74% for the second.

Compared with `Cc1ccc([N+](=O)[O-])cc1S(=O)(=O)N1CCN(C)CC1`, `CS(=O)(=O)c1ccc(NCC2CCCO2)c([N+](=O)[O-])c1` (centres unmarked) is higher in “hERG current change (%, negative = inhibition) at 10uM” value: 0.51% for the first, 9.48% for the second.

Going from `C[C@]12CC[C@@H]3c4cc(O)c(O)cc4CC[C@H]3[C@@H]1CC[C@@H]2O` to `Cn1c2ccccc2c2cnn(CC(=O)N3CCC4(CC3)OCCO4)c(=O)c21`, the “hERG current change (%, negative = inhibition) at 10uM” value falls from 24.1% to -22.2%.

Going from `O=C(O)c1cc(-c2cccc(Cl)c2)nc2nc(N3CCCCC3)sc12` to `Cc1c2cnn(CC(=O)N3CCC4(CC3)OCCO4)c(=O)c2c(C)n1Cc1cccc(Cl)c1`, the “hERG current change (%, negative = inhibition) at 10uM” value falls from 8.18% to 1.18%.

Going from `CN(CCc1ccccc1)C1CCCN(C(=O)Cn2cccn2)C1` (centres unmarked) to `Cc1c2cnn(CC(=O)N3CCC4(CC3)OCCO4)c(=O)c2c(C)n1Cc1ccccc1`, the “hERG current change (%, negative = inhibition) at 10uM” value rises from -1.49% to -0.415%.

First: Cc1cc(C)nc(SCc2ccc(C(=O)N/N=C/c3ccncc3)cc2)n1
Second: Cc1cc(C)nc(SCc2ccc(C(=O)N/N=C/c3cccnc3)cc2)n1
The “hERG current change (%, negative = inhibition) at 10uM” value of the first is lower: -50.5% for the first, -17.3% for the second.

Compared with `Cc1cc(C)nc(SCc2ccc(C(=O)N/N=C/c3ccc(C(=O)O)cc3)cc2)n1`, `CC#CCCCC(=O)Nc1ccc(C(=O)O)cc1` is lower in “hERG current change (%, negative = inhibition) at 10uM” value: 28.6% for the first, 1.36% for the second.

Going from `N=C1C(c2nc3ccccc3[nH]2)=C(O)CN1NC(=O)c1c[nH]c2ccccc12` to `CCn1cc(C(=O)NCc2ccco2)c(=O)c2cc(S(=O)(=O)N3CCc4ccccc4C3)ccc21`, the “hERG current change (%, negative = inhibition) at 10uM” value falls from 17% to -15.3%.

Compared with `CCOc1ccc(N2C(=O)Nc3ccc(Br)cc3C2(O)C(=O)NC(C)C)cc1` (centres unmarked), `Cc1c2cnn(CC(=O)N3CCC4(CC3)OCCO4)c(=O)c2c(C)n1Cc1ccc(F)cc1` is lower in “hERG current change (%, negative = inhibition) at 10uM” value: 8.92% for the first, -7.31% for the second.

Compared with `O=C(Cn1ncc2c3ccccc3n(Cc3ccc(F)cc3)c2c1=O)N1CCC2(CC1)OCCO2`, `O=C(Cn1ncc2c3ccccc3n(Cc3cccc(Cl)c3)c2c1=O)N1CCC2(CC1)OCCO2` is lower in “hERG current change (%, negative = inhibition) at 10uM” value: -67.2% for the first, -69% for the second.

Compared with `O=C(Cn1ncc2c3ccccc3n(Cc3ccccc3F)c2c1=O)N1CCC2(CC1)OCCO2`, `Cc1c2cnn(CC(=O)N3CCC4(CC3)OCCO4)c(=O)c2c(C)n1Cc1ccccc1F` is higher in “hERG current change (%, negative = inhibition) at 10uM” value: -72.8% for the first, 6.7% for the second.

First: O=C(Cn1ncc2c3ccccc3n(Cc3ccc(F)cc3)c2c1=O)N1CCN(c2ncccn2)CC1
Second: CCN(CC)CCCNC(=O)c1cn(CC)c2ccc(S(=O)(=O)N3CCc4ccccc4C3)cc2c1=O
The “hERG current change (%, negative = inhibition) at 10uM” value of the first is higher: -16.2% for the first, -52.9% for the second.

Going from `Cc1ccc2nc(C(C)O)[nH]c2c1` (centres unmarked) to `COC(=O)c1nnn(CC(=O)NC(=O)Nc2cccc(Cl)c2C)c1C(=O)OC`, the “hERG current change (%, negative = inhibition) at 10uM” value falls from 17.3% to -0.536%.

Going from `CN1CCN(Cc2nc(-c3cccs3)no2)CC1c1ccccc1` (centres unmarked) to `CCCN(CCC)CCCNC(=O)c1cn(CC)c2ccc(S(=O)(=O)N3CCc4ccccc4C3)cc2c1=O`, the “hERG current change (%, negative = inhibition) at 10uM” value falls from -8.45% to -69.9%.

In the case of `CCCCN(CCCC)CCNC(=O)c1cn(CC)c2ccc(S(=O)(=O)N3CCc4ccccc4C3)cc2c1=O`, the “hERG current change (%, negative = inhibition) at 10uM” value is reported as -78.8%.
